HT1080 IDH1KD tx = qHTS for induction of synthetic lethality in tumor cells producing 2HG: qHTS for the HT-1080-IDH1KD cell line | HT-1080 IDH1 knockdown viability, ATP luminescence, 48 h | 2% of 360,000 active | Potency, µM (doses to about 46.1 µM), inactives show at the top dose activity, negative = toxicity, usual class: cytotoxic;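 note: potency is the fitted concentration of half-maximal effect; 0% = DMSO wells and -100% = cell-free medium wells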
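Cytotoxicity counter-line: IDH1KD HT-1080, 48 h, CellTiter-Glo. Curves classed by r2, magnitude and activity.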
TDP1 cell noCPT = qHTS for Inhibitors of human tyrosyl-DNA phosphodiesterase 1 (TDP1): qHTS in cells in absence of CPT; DT40 Tdp1-/- hTDP1 cells, no CPT, ATP luminescence, 48 h; Potency, µM (top dose mostly 46.2 µM), for inactives: top-dose activity change, negative = growth inhibition, actives largely listed as inhibitors; 15% of 420,000 active; AID 686978, 2013; note: potency is the fitted concentration of half-maximal effect; nearly all actives have a fitted effect of over 55% in size
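Chicken DT40 Tdp1-/- cells complemented with human TDP1, screened without camptothecin (DMSO vehicle only), 400 cells/well. Compounds pin-transferred, cells incubated at 37 °C for at least 48 hr. Growth read as ATP-dependent luminescence (CellTiter-Glo, 30 min at RT).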
IL1B secr inh = qHTS for Inhibitors of Inflammasome Signaling: IL-1-beta AlphaLISA Primary Screen; THP-1 LPS/ATP IL-1B secretion, AlphaLISA, 16 h; active compounds read low; 4.7% of 360,000 active; activity change, % at 57.5 µM; AID 743279, 2014; in the data active = activity change below about -50%; inconclusive = mostly about -30% to -49%
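Secreted IL-1B measured by AlphaLISA bead assay after 16 h compound exposure of THP-1 cells; compounds (final up to 57.5 uM) added 1 h before LPS (250 ng/mL) and ATP (1.25 mM) stimulation; lower signal means less secretion.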
TDP1 cell CPT = qHTS for Inhibitors of human tyrosyl-DNA phosphodiesterase 1 (TDP1): qHTS in cells in presence of CPT; 12% of 420,000 active; chicken DT40 Tdp1-/-;hTDP1 cells + 20 nM CPT, ATP luminescence, 48 h; Potency, µM (titrated, usually from 46.2 µM), inactives show at the top dose activity change, negative = growth inhibition, usual class: inhibitors; AID 686979, 2013; note: potency is the fitted concentration of half-maximal effect; nearly all actives have a fitted effect of over 55% in size
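Chicken DT40 Tdp1-/- cells complemented with human TDP1, 400 cells/well, exposed to compounds plus 20 nM camptothecin for at least 48 h at 37 C; viability read as ATP content by CellTiter-Glo luminescence.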
HT1080NT lethal = qHTS for induction of synthetic lethality in tumor cells producing 2HG: qHTS for the HT-1080-NT fibrosarcoma cell line; HT-1080-NT fibrosarcoma viability, CellTiter-Glo ATP luminescence, 48 h; Potency, µM (top dose mostly 46.1 µM), without a hit: top-dose activity, negative = less viability, actives largely listed as cytotoxic; 1.6% of 360,000 active;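 note: NT is the 2HG producing partner of a matched IDH1 knockdown line; potency is the fitted concentration of half-maximal effect; 0% = DMSO-treated cells and -100% = media-only wells without cells; nearly all actives have a fitted effect of over 55% in size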
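750 cells/well, RPMI + 5% FBS; 2 h settle, compound pin-transfer, 48 h at 37 degrees C. CellTiter-Glo 10 min RT, luminescence. Normalized to DMSO and media-only wells.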
An asterisk follows results filed as active; [ ] = another dose, or the depositor's remark. The list is not random: actives were taken first. Their share in the collection is about 19%. Unless noted, calls come from the whole dose curve; as a rule, active = well fitted curve in the direction sought with a large enough effect; inconclusive = small, poorly fitted or top-dose-only effect, or another doubt; inactive = no such curve, though single readings can be large; an effect the other way counts as inactive or inconclusive. Unless noted, % is set by controls: 0 for no effect and ±100 for the full control effect.

What do the screens show for `CCCOc1ccc(-c2nn(-c3ccccc3)cc2C2NC(=O)NC(C)=C2C(=O)OC)cc1` (stereo unspecified)?
TDP1 cell noCPT: 16µM*; TDP1 cell CPT: inconclusive

Results for O=C1COc2ccc(S(=O)(=O)N3CCN(c4ccccc4F)CC3)cc2N1 ?
HT1080 IDH1KD tx: -12%; TDP1 cell noCPT: 7%; IL1B secr inh: -13; TDP1 cell CPT: -30%; HT1080NT lethal: -13%

What do the screens show for `CC(C)(C)OC(=O)N1CCC(c2c(C(=O)N3CCN(c4ccccc4F)CC3)cnn2-c2ccccc2Cl)CC1`?
TDP1 cell noCPT: 16µM*; TDP1 cell CPT: 18µM*

How did COc1ccc(NC(=O)CCc2nc(-c3ccc(C)cc3)no2)c(OC)c1 do in these assays?
HT1080 IDH1KD tx: 8%[9.24 µM]; TDP1 cell noCPT: 18µM*; IL1B secr inh: 24; TDP1 cell CPT: inconclusive; HT1080NT lethal: -2%

What do the screens show for `CN1CC(=O)N2C(c3ccc(Cl)cc3)c3[nH]c4ccccc4c3C[C@H]2C1=O` (stereo partly specified)?
HT1080 IDH1KD tx: inconclusive; TDP1 cell noCPT: inconclusive; IL1B secr inh: -14; TDP1 cell CPT: 15µM*; HT1080NT lethal: -30%

What do the screens show for `CC1CCCC(NCC(O)COC(c2ccc(F)cc2)c2ccc(F)cc2)C1C` (stereo unspecified)?
HT1080 IDH1KD tx: 21µM*; TDP1 cell noCPT: 2.6µM*; IL1B secr inh: -115*; TDP1 cell CPT: 5.2µM*; HT1080NT lethal: 16µM*

How did Cc1ccc(C(=O)Nc2ccc(N3CCCC3)cc2)c(C)c1 do in these assays?
HT1080 IDH1KD tx: -12%; TDP1 cell noCPT: inconclusive; IL1B secr inh: -15; TDP1 cell CPT: inconclusive; HT1080NT lethal: -10%

Results for Cc1ccc([N+](=O)[O-])cc1S(=O)(=O)n1ccnc1C ?
HT1080 IDH1KD tx: -31%; TDP1 cell noCPT: 18µM*; IL1B secr inh: 2; TDP1 cell CPT: 21µM*; HT1080NT lethal: -8%

What do the screens show for `c1ccc(Cc2noc(CN3CCN(CCOc4ccccc4)CC3)n2)cc1`?
HT1080 IDH1KD tx: -6%; TDP1 cell noCPT: -5%; IL1B secr inh: -7; TDP1 cell CPT: -27%; HT1080NT lethal: -2%

What do the screens show for `Cc1cc(-c2ccc(C)c(S(=O)(=O)NCCN3CCC(C)CC3)c2)on1`?
HT1080 IDH1KD tx: -1%; TDP1 cell noCPT: -21%; IL1B secr inh: 0; TDP1 cell CPT: inconclusive; HT1080NT lethal: -20%

How did COc1ccc(CCNC(=O)[C@H](C)N2C(=O)N3CCc4c([nH]c5ccccc45)[C@@]3(C)C2=O)cc1OC do in these assays?
HT1080 IDH1KD tx: -1%; TDP1 cell noCPT: inconclusive; IL1B secr inh: 1; TDP1 cell CPT: inconclusive; HT1080NT lethal: -2%

Results for COC(=O)c1cc(NC(=O)Cn2ncc3c2-c2ccccc2OC3)cc(C(=O)OC)c1 ?
TDP1 cell noCPT: -26%; TDP1 cell CPT: -25%

What do the screens show for `CC1(C)CC(NS(=O)(=O)c2ccc(C(C)(C)C)cc2)CC(C)(C)N1`?
HT1080 IDH1KD tx: -24%; TDP1 cell noCPT: inconclusive; IL1B secr inh: -29; TDP1 cell CPT: -30%; HT1080NT lethal: -9%

Results for COc1ccccc1-n1c(SCc2cc(=O)oc3cc(O)ccc23)nc2ccccc2c1=O ?
HT1080 IDH1KD tx: -4%; TDP1 cell noCPT: inconclusive; IL1B secr inh: 7; TDP1 cell CPT: 23µM*; HT1080NT lethal: -6%

What do the screens show for `Cc1ccc2nc(SCC(=O)Nc3ccc(F)cc3F)nc(=O)n2c1`?
HT1080 IDH1KD tx: 14%; TDP1 cell noCPT: -19%; IL1B secr inh: -4; TDP1 cell CPT: -17%; HT1080NT lethal: 5%

How did Oc1ccc(O)c(-c2cnns2)c1 do in these assays?
HT1080 IDH1KD tx: -23%; TDP1 cell noCPT: inconclusive; IL1B secr inh: inconclusive; TDP1 cell CPT: 15µM*; HT1080NT lethal: -25%

How did Cc1ccccc1CN(C)C(=O)c1ccc2ccccc2n1 do in these assays?
HT1080 IDH1KD tx: -12%; TDP1 cell noCPT: inconclusive; IL1B secr inh: 8; TDP1 cell CPT: inconclusive; HT1080NT lethal: -10%

Compound activity deposited in PubChem BioAssay by National Center for Advancing Translational Sciences (NCATS).
